# Menin MLL FP TR: menin-MLL binding inhibition, Texas Red mutant peptide; Potency, µM (series often up to 61.6 µM), for inactives: top-dose FP activity change, negative = inhibition, usual class: inhibitors; 0.23% of 270,000 active; O00255; AID 1768; Menin + Texas Red MLL mutant peptide, fluorescence polarization; active = well fitted inhibition curve with a large enough effect in the polarisation, with a control signal flat, not every such curve was filed as active; inconclusive = small, poorly fitted or top-dose-only effect, or effect the other way, or a change in a side signal; inactive = no such curve, though single readings can be large or run the other way; the % refers to the polarisation; note: potency is the fitted concentration of half-maximal effect; % of control where 0% means no effect
# CXXC DNA block: MLL CXXC-DNA interaction inhibition; Q03164; MLL-CXXC / FITC-HOXA9 DNA fluorescence polarization; Potency, µM (series often up to 115 µM), inactives show at the top dose activity change, negative = inhibition, actives largely listed as inhibitors; 0.037% of 290,000 active; active = well fitted inhibition curve with a large enough effect in the polarisation, with a control signal flat, not every such curve was filed as active; inconclusive = small, poorly fitted or top-dose-only effect, or effect the other way, or a change in a side signal; inactive = no such curve, though single readings can be large or run the other way; the % refers to the polarisation; note: potency is the fitted concentration of half-maximal effect
#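 Steps: dispense CXXC domain solution (7 uM) → pin compounds or unlabeled HOX-A9 DNA control → 5 min ambient → add FLSN-HOX-A9 solution (50 nM) → spin → 30 min ambient → fluorescence polarization. Tris pH 7.5/NaCl/DTT/BSA buffer.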
# Menin MLL FP FL: displaces fluorescein MLL peptide from human menin. 290,000 tested, under 10 active. Fluorescence polarization, fluorescein-MLL peptide displacement from menin. AID 1766. FP activity change, % at 61.4 µM; active = well fitted curve in the direction sought with a large enough effect in the polarisation, not every such curve was filed as active; inconclusive = small, poorly fitted or top-dose-only effect, or effect the other way, or a change in a side signal; inactive = no such curve, though single readings can be large or run the other way; the % refers to the polarisation; note: % of control where 0% means no effect
# RGS12 GoLoco inh: blocks human Gai1 binding to RGS12 GoLoco peptide, red readout; Potency, µM (top dose mostly 61.6 µM), inactives show top-dose activity, negative = inhibition, most hits filed as inhibitors; 0.44% of 230,000 active; Gai1:RGS12 GoLoco peptide FP, rhodamine, 10 min; active = well fitted inhibition curve with a large enough effect, not every such curve was filed as active; inactive = no such curve, though single readings can be large or run the other way; note: potency is the fitted concentration of half-maximal effect; % is set by controls: 0 for no effect and ±100 for the full control effect; nearly all actives have a fitted effect of over 30% in size
# ERG-DNA inh: inhibitors of human ERG Ets domain-DNA interaction; Potency, µM (titrated, usually from 76.9 µM), for the others: at the highest dose FP activity, negative = inhibition, most hits filed as inhibitors; AID 624246; fluorescence polarization, His-ERG Ets domain / labelled DNA; 0.028% of 370,000 active; P11308; active = well fitted inhibition curve with a large enough effect in the polarisation, with a control signal flat; inconclusive = small, poorly fitted or top-dose-only effect, or effect the other way, or a change in a side signal; inactive = no such curve, though single readings can be large or run the other way; the % refers to the polarisation;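 note: polarization taken with two DNA probes labelled with fluorescein and Texas red; potency is the fitted concentration of half-maximal effect; % of control where 0% means no effect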
#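 His-tagged ERG Ets domain (1 uM in the protein solution; 300mM KCl, 50mM Tris-HCl, 1mM EDTA, 1mM DTT, pH 7.5) received compound, then a probe mix of 5 nM fluorescein-DNA and 100nM Texas-615-DNA. Fluorescence polarization was read for both dyes.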
# * = called active by the depositor; ? = inconclusive; . = not tested or not shown; ! = a repeat was not active; [ ] = another dose, or the depositor's remark. Shown is part of a subset that was picked to be rich in hits.
SMILES,Menin MLL FP TR,CXXC DNA block,Menin MLL FP FL,RGS12 GoLoco inh,ERG-DNA inh
O=S(=O)(NCC(c1cccs1)S(=O)(=O)c1ccccc1)c1ccccc1 (centres undefined),.,.,.,.,8.8%
C[N+](C)(C)CCN(Cc1ccc(Cl)cc1)c1ccccn1,?,8.0%,1.3,6.31µM*,-1.7%
N#CC1=C(N)OC2=C(CN(Cc3ccccc3)C/C2=C\c2cccnc2)C1c1cccnc1 (centres undefined),?,-8.4%,?,-46.2%,-4.3%
O=C(Nc1cccc(C(F)(F)F)c1)N1CCC(CN2CCCCCC2)CC1,.,.,.,.,1.8%
CCCCCCCCCCCCCCCC(=O)OC[C@H](O)[C@H]1OC[C@@H](O)[C@@H]1O,-18.3%,7.5%,-0.3,.,.
Cc1cc(Nc2ccc(O)cc2)ccc1N,.,.,.,28.2µM*,.
COC(=O)c1ccc(NC(=O)c2cc(-c3ccncc3)nc3ccccc23)cc1,.,.,.,.,-2.4%
COc1ccc(OC)c(NC(=O)CSc2cn(CC(=O)N3CCCCCC3)c3ccccc23)c1,.,.,.,.,10.7%
COc1ccc(-n2cccc2/C=C2/NC(=O)N(c3cccc(Cl)c3)C2=O)cc1,-11.0%,0.0%,11.9,3.55µM*,-4.1%
Cc1ccc(Cl)cc1NS(=O)(=O)c1cc2c3c(c1)CC(=O)N3CCC2,.,.,.,.,-8.1%
CC(=O)c1cc(O)c2ccccc2c1O,?,?,?,14.1µM*,0.4%
Cc1c(C(=O)OC(C)C(C)C[N+](C)(C)C)oc2ccccc12 (centres undefined),-8.4%,-1.1%,3.7,14.1µM*,-3.4%
Cc1ccc(-n2sc3ccccc3c2=O)cc1,14.0%,2.8%,2.1,10µM*,5.1%
Cc1ccc(C)c(OCCn2cc(C(=O)c3cccs3)c3ccccc32)c1,.,.,.,.,-13.8%
CC(=O)c1c(O)cccc1O,8.6%,.,-0.6,.,.
COc1cccc(-c2cc(C(=O)Nc3nc4ccccc4s3)c3ccccc3n2)c1,28.2µM*,1.1%,3.9,11.7%,.
O=C(Oc1ccccc1)N1CCC2(CC1)CCN(c1ccncc1)CC2,2.8%,.,2.0,2.82µM*,.
O=C(O)c1cccc(NC2=C(Cl)C(=O)c3ccccc3C2=O)c1,?,?,2.9,14.1µM*,0.9%
NC(C(=O)O)C(O)c1ccc(O)c(O)c1 (centres undefined),-2.1%,-14.4%,-1.1,2.4%,.
Cc1cc(-c2ccc(S(=O)(=O)Nc3ccc(Br)c(C)c3)s2)on1,.,.,.,.,-5.8%
COc1ccccc1N1CCN(S(=O)(=O)CCNC(=O)COc2ccc(C(C)C)cc2)CC1,.,.,.,.,6.1%
O=C(Oc1ccccc1)N1CCC[C@@]2(CCN(c3ccncc3)C2)C1,-9.3%,.,-9.9,-0.7%,.
Cc1cc(CCC(=O)O)c(C)cc1CCC(=O)O,9.0%,-3.2%,3.8,-5.4%,-14.7%
CCCCCCCCCCOc1cc(OCCCCCCCCCC)cc(N(CC(=O)O)CC(=O)O)c1,-5.4%,.,1.5,.,.
C[N+](C)(C)CCC(=O)c1cccc2ccccc12,?,26.6%,2.9,25.1µM*!,.
SMILES,Menin MLL FP TR,CXXC DNA block,Menin MLL FP FL,RGS12 GoLoco inh,ERG-DNA inh
C=CC1=C(C)C2=NC1=CC1=NC(=CC3=NC(=CC4=NC(=C2)C(C)=C4CCC(=O)O)C(CCC(=O)O)=C3C)C(C=C)=C1C.[Zn],?,.,?,5.62µM*,.
COc1ccc(CNC(=O)Cc2c(C(=O)O)c(C)cn2C)cc1,.,.,.,.,-6.6%
COc1cc(/C=N/NC(=O)C2c3ccccc3Oc3ccccc32)ccc1O,2.82µM*,7.1%,1.7,6.7%,-2.3%
O=C(c1ccccc1)c1c2c(cc3sc4ccccc4[n+]13)-c1cccc3cccc-2c13,?,?,?,1.26µM*,49.4%
CC1CCN(CC(O)COC2CC(C)CC(C)(C)C2)CC1 (centres undefined),.,.,.,.,13.1%
Cc1c(C(=O)OC(C)C(=O)N(C)Cc2ccccc2)oc2ccccc12 (centres undefined),.,.,.,.,-1.9%
COc1cccc(CNC(=O)c2ccc(COc3ccccc3)cc2)c1,.,6.7%,.,.,-6.6%
CC(=O)Nc1nc(CC(C)C)cc(-c2ccco2)c1C#N,-15.9%,3.0%,-0.1,2.82µM*,-10.5%
O=C1c2ccccc2C(=O)c2c(Nc3ccc(CCO)cc3)ccc(O)c21,?,-2.7%,-26.2,6.0%,9.9%
Cc1cc(=O)c2c(O)c3c(O)cc(O)c4c5c(O)cc(O)c6c(O)c7c(=O)cc(C)c8c1c2c(c34)c(c65)c78,?,.,?,4.47µM*,.
COc1ccc(CNc2nc3ccccc3n2C)c(OC)c1,-8.0%,-3.9%,1.5,-7.5%,-12.1%
CCN1/C(=C/C=C/c2oc3ccc(-c4ccccc4)cc3[n+]2CC)Oc2ccc(-c3ccccc3)cc21,?,?,?,-195.9%,31.6µM*
C[N+]1(CC(O)COCC2COc3ccccc3O2)CCOCC1 (centres undefined),9.5%,9.5%,3.5,2µM*,15.2%
CC(=O)OC1CC(OC(C)=O)[C@]2(C)C(CC(=O)[C@]3(C)C2CC[C@@]2(C)C(c4ccoc4)OC(=O)C4O[C@@]423)C1(C)C (some centres undefined),4.3%,.,4.1,22.4µM*,.
CCc1ccc(-c2cc(C(=O)N/N=C/c3c[nH]c4ccccc34)[nH]n2)cc1,?,16.6%,-2.2,6.6%,8.3%
O=C1c2ccccc2C(=O)c2c(NC3CCCCC3)ccc(Nc3ccc(S(=O)(=O)O)cc3)c21,.,.,.,3.55µM*,.
COc1ccc(/C=C2/C(=O)N(c3cccc(F)c3)N=C2C)c(OC)c1,?,?,-3.2,.,11.5%
CCCCOc1ccc(C2OC34CCCCC3C(C#N)(C#N)C2(C#N)C(=N)O4)cc1 (centres undefined),.,8.8%,?,25.1µM*,-5.1%
C=CCOc1ccc(C2OC34CCCCC3C(C#N)(C#N)C2(C#N)C(=N)O4)cc1 (centres undefined),-19.0%,-15.4%,?,-72.9%,?
CC(=O)c1c(COC(=O)c2cccnc2)nc2ccccc2[n+]1[O-],8.6%,-2.2%,-2.3,8.91µM*,-3.5%
O=C1C(=Cc2cccn2-c2ccc(O)cc2)C(=O)c2ccccc21,?,?,?,20µM*,-0.4%
Cc1cc(O)c(C=O)c2c1C(=O)Oc1c(CO)c(O)c3c(c1O2)C(O)OC3=O (centres undefined),?,?,7.6,11.2µM*,-17.9%
CC(=O)OC(C(=O)c1ccccc1)c1ccccc1 (centres undefined),.,.,.,15.8µM*,.
O=C1c2sc3nc4n(c(=O)c3c2CCC1Br)CCCCC4 (centres undefined),?,-14.9%,-2.8,3.16µM*,0.5%
O=C1C(=Cc2cccn2-c2ccccc2)C(=O)c2ccccc21,-0.7%,1.5%,?,-5.9%,6.5%
CC(=O)N1CCN(c2ccc(NCc3cccs3)cc2)CC1,28.2µM*,0.0%,0.0,-2.5%,0.4%
